Screening data as filed in PubChem BioAssay.
PKM2 inh = PKM2 (human) enzyme inhibition | AID 1634 | Potency, µM (series often up to 57.5 µM), for inactives: at the top dose activity change, negative = inhibition, actives largely listed as inhibitors | P14618 | purified PKM2, ATP generation, Kinase-Glo luminescence | 260,000 tested, 0.058% active; further: potency means the concentration at half of the fitted maximal effect; nearly all actives have a fitted effect of over 60% in size
Target sequence (P14618 whole entry, looked up): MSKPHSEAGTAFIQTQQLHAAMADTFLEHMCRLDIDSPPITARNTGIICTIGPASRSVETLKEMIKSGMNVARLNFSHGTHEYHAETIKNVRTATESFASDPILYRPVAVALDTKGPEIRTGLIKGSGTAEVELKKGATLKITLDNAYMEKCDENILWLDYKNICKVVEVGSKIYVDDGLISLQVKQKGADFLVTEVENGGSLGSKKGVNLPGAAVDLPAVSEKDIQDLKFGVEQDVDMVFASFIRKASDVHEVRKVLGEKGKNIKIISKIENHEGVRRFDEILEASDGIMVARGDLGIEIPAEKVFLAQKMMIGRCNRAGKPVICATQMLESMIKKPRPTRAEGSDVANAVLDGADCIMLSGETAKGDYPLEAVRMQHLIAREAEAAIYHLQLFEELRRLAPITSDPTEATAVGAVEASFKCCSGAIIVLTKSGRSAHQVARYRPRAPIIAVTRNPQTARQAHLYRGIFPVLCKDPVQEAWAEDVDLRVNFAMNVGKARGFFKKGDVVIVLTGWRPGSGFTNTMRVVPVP
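Enzyme run at intermediate activity with final 0.1 mM ADP, 0.5 mM PEP (50 mM imidazole pH7.2, 50 mM KCl, 7 mM MgCl2), incubated 1 h at r.t. ATP formed read by Kinase-Glo luminescence, normalized to no-enzyme (full inhibition) and uninhibited wells.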
PKM2 inh dose = dose-dependently blocks human pyruvate kinase M2 activity | shares compounds with PKM2 inh | purified hPK-M2, Kinase-Glo ATP luminescence, 1 h | Potency, µM (top dose mostly 57.5 µM), for inactives: top-dose activity change, negative = inhibition, most hits filed as inhibitors | 55 tested, 50% active
PKM2 FLuc cs = blocks firefly luciferase, flagging PKM2 inhibitor artifacts. shares compounds with PKM2 inh. Kinase-Glo firefly luciferase, luminescence, 8 min. Potency, µM (titrated, usually from 57.5 µM), for inactives: top-dose activity, negative = inhibition, actives largely listed as inhibitors. 55 tested, 30% active. AID 2265
PKM2 LDH couple = confirmation of human pyruvate kinase M2 inhibitors, coupled readout; 55 tested, under 10 active; Potency, µM (titrated, usually from 57.5 µM), without a hit: at the highest dose activity change, negative = inhibition, actives largely listed as inhibitors; shares compounds with PKM2 inh; purified hPK-M2, LDH-coupled NADH fluorescence kinetic; AID 2267
The depositor's hits bear a star. The entries come from a sample that favours hits as a whole. The call rests on the fitted dose curve; in most records, active means well fitted curve in the direction sought with a large enough effect; inconclusive means small, poorly fitted or top-dose-only effect, or another doubt; inactive means no such curve, though single readings can be large; an effect the other way counts as inactive or inconclusive.

`CCOc1ccc(NC(=O)Nc2ccccc2C(N)=O)cc1` gave PKM2 inh 3.98µM*, PKM2 inh dose 9.19µM*, PKM2 FLuc cs 6.51µM* and PKM2 LDH couple -1.5%.
O=C1ON=C(c2ccccc2)/C1=C/c1ccc(OS(=O)(=O)c2ccccc2)cc1 was read as PKM2 inh 41.1%.
CC1(C)CC(=O)C(C(C2=C(O)CC(C)(C)CC2=O)c2cccs2)C(=O)C1 (stereo not drawn) was read as PKM2 inh 56.3%.
For Cc1ccc2nc(-c3cccs3)c(Nc3ccccc3)n2c1 the results were PKM2 inh dose 2.8%, PKM2 FLuc cs -4.2% and PKM2 LDH couple -6.9%.
`Cc1nc(N/N=C/c2ccccn2)sc1C` gave PKM2 inh 7.94µM*, PKM2 inh dose 9.19µM*, PKM2 FLuc cs 5.17µM* and PKM2 LDH couple -9.8%.
CCC(C)[C@@H](C(=O)Nc1ccc2c(c1)OCO2)N1Cc2ccccc2C1=O (stereo partly drawn) was read as PKM2 inh 35.1%.
CCOC(=O)c1c(-c2ccc(C)o2)csc1NC(=O)COC(=O)c1cccs1 was read as PKM2 inh 66.2%.
For Cc1cc(=O)n2c3ccccc3n(CC(O)CN3CCN(CCO)CC3)c2c1C#N (stereo not drawn) the results were PKM2 inh 36.8%.
Cc1ccccc1CS(=O)(=O)c1nnc([C@H](CC(C)C)NC(=O)OC(C)(C)C)o1 was read as PKM2 inh 51.0%.
`NS(=O)(=O)c1cc2c(cc1Cl)NC(CSCc1ccccc1)=NS2(=O)=O` gave PKM2 inh 43.7%.
CCCN1C(=O)CC(c2ccco2)Sc2ccccc21 (stereo not drawn) was read as PKM2 inh 70.1%.
`Cn1c(CSc2nnc(SCc3ccccc3)s2)nc2ccccc21` gave PKM2 inh 99.9%.
`O=C(Nc1nc2ccccc2[nH]1)c1ccccc1F` gave PKM2 inh 8.91µM*, PKM2 inh dose 5.17µM*, PKM2 FLuc cs 4.11µM* and PKM2 LDH couple -7.5%.
Screening CC(Oc1ccccc1F)C(=O)NCCN1CCCCC1 (stereo not drawn) returned PKM2 inh 1.6%.
For O=C(COc1ccccc1C(=O)N/N=C\c1ccc(O)c(O)c1)N/N=C/c1ccc(O)c(O)c1 the results were PKM2 inh 56.3%.
NC(=O)CN1CCN(C(=O)NC2CCCCC2)CC1 was read as PKM2 inh 68.7%.
`COc1ccc2c(CC(=O)NCCN3C(=O)S/C(=C\c4cccnc4)C3=O)coc2c1` gave PKM2 inh 90.6%.
`O=C(/C=C\c1ccc(-c2ccccc2)o1)c1ccccc1` gave PKM2 inh 35.1%.
Screening O=S(=O)(c1ccc(F)cc1)N1CCn2c(nc3ccccc32)C1 returned PKM2 inh 30.4%.
CC(C)(C)C1=CC(=O)C(=O)C(C(C)(C)C)=C1 was read as PKM2 inh 24.1%.
For Cc1cc(NN)nc(NS(=O)(=O)c2ccccc2)n1 the results were PKM2 inh 32.0%.
Screening CCOC(=O)c1c(-c2ccc(C)o2)csc1NC(=O)CN1CCC(C(N)=O)CC1 returned PKM2 inh 84.6%.
For CCOc1ccc(OCC(=O)Nc2nccs2)cc1 the results were PKM2 inh 10µM*, PKM2 inh dose 10.3µM*, PKM2 FLuc cs inconclusive and PKM2 LDH couple -1.6%.
Cc1ccc(C2/C(=C(\O)c3ccc4c(c3)OCCO4)C(=O)C(=O)N2CCCN(C)C)o1 (stereo not drawn) was read as PKM2 inh 31.8%.
CCCCC1=CC2=C(c3ccco3)C(=O)C(C)(OC(=O)c3ccc(OC)cc3)C(=O)C2=CN1Cc1ccccc1 (stereo not drawn) was read as PKM2 inh 44.5%.
`Cc1n[nH]c(=O)nc1NCc1ccco1` gave PKM2 inh 32.6%.
Cc1ccc(/C=C2/NC(=O)N(c3ccccc3)C2=O)o1 was read as PKM2 inh 55.5%.
Cc1cc(C)n2cc(CSc3nnnn3-c3ccccc3)nc2n1 was read as PKM2 inh 228.2%.
For Cc1cc(C)c2c(N)c(-c3nc4ccccc4[nH]3)sc2n1 the results were PKM2 inh 54.7%.
Screening Cc1ccc(S(=O)(=O)C(C#N)c2nc3ccccc3nc2N2CCCC2)cc1 (stereo not drawn) returned PKM2 inh 31.0%.
O=C(Cc1ccc2c(c1)OCCO2)N1CCN(S(=O)(=O)c2cccc(Cl)c2Cl)CC1 was read as PKM2 inh 61.7%.
For COc1ccc(NC(=O)CSc2nnc(-c3ccco3)c(-c3ccco3)n2)cc1OC the results were PKM2 inh 40.0%.
For Cc1ccc2nc(-c3ccncc3)c(Nc3ccccc3)n2c1 the results were PKM2 inh dose 15.9%, PKM2 FLuc cs -2.2% and PKM2 LDH couple -0.7%.
For Cc1cc(C)c2cc(CN(CCN(C)C)C(=O)Nc3ccccc3Cl)c(=O)[nH]c2c1 the results were PKM2 inh 73.7%.
`COc1ccc(S(=O)(=O)Nc2ccc(CC#N)cc2)cc1` gave PKM2 inh 38.7%.
Screening N/C(=N\OC(=O)c1ccc(Cl)cc1)c1ccccn1 returned PKM2 inh 7.08µM*.
Screening COc1cc(/C=C/[N+](=O)[O-])ccc1OCc1cccc(C(=O)O)c1 returned PKM2 inh 46.8%.
Cc1cc(C)c(NC(=O)NC(=O)c2cccc(F)c2)c(C)n1 was read as PKM2 inh 30.6%.
Screening NC(=O)c1ccccc1N/C=C/C(=O)c1ccccc1 returned PKM2 inh 11.2µM*.
Screening O=S(=O)(c1cccs1)N1CCN(C/C=C/c2ccccc2)CC1 returned PKM2 inh 48.0%.
Screening Cc1nnc(NC(=O)CSc2nc3c(c(=O)n(C)c(=O)n3C)n2C(C)C)s1 returned PKM2 inh 48.0%.
For N/C(CS(=O)(=O)c1ccccn1)=N\OC(=O)c1ccccc1Cl the results were PKM2 inh 37.6%.
Cc1nnc(SCc2nc3sc4c(c3c(=O)[nH]2)CCCC4)n(N)c1=O was read as PKM2 inh 86.5%.
For N#Cc1c(-c2cccs2)nc(SCc2ccc(Cl)cc2)[nH]c1=O the results were PKM2 inh 74.6%.
COC(=O)Nc1c(-c2ccccc2)nc2ccccn12 was read as PKM2 inh 35.6%.
`Cc1ccn2c(NCc3ccco3)c(-c3ccccc3)nc2c1` gave PKM2 inh dose -10.1%, PKM2 FLuc cs 1.0% and PKM2 LDH couple inconclusive.
`C/C=C/C=C/C(=O)N1CC2(CC(c3cccc(NC(=O)/C=C/C)c3)=NO2)C[C@@H]1C(N)=O` (stereo partly drawn) gave PKM2 inh 75.5%.
COc1ccc(C/C(N)=N/OC(=O)c2cccc([N+](=O)[O-])c2)cc1 was read as PKM2 inh 36.8%.
Screening CCn1c(C)nc2cc(-c3nc4n(n3)Cc3ccccc3-4)ccc21 returned PKM2 inh 15.8µM*.
Screening O=[N+]([O-])c1ccc2c(OCc3nnc(-c4ccccc4Br)o3)ncnc2c1 returned PKM2 inh 43.3%.
Screening CN(C)c1ccc(N/C=C/C(=O)c2ccco2)cc1 returned PKM2 inh 14.1µM*.
Screening Cc1nc2ccc(NS(=O)(=O)c3ccc(C)c(C)c3)cc2s1 returned PKM2 inh 30.0%.
COc1cccc(C(=O)C(C#N)=C(SC)SC)c1 was read as PKM2 inh 38.7%.
